MCF10A rereplic: DNA re-replication induction in MCF 10a cells | MCF 10A DNA re-replication, Hoechst nuclear intensity, 48 h | Potency, µM (highest dose often 46.1 µM), for the others: at the highest dose activity, positive = re-replication, hits mostly activators | 350,000 compounds, 2.9% hits; further: % of control where 0% means no effect; nearly all actives have a fitted effect of over 50% in size
SW480 rereplic: inducers of DNA re-replication in SW480 colon cancer cells; Potency, µM (top dose mostly 46.1 µM), for the others: top-dose re-replication activation, most hits filed as activators; AID 624297; 340,000 compounds, 1.8% hits; SW480 DNA re-replication, Hoechst DNA content imaging, 48 h; further: % of control where 0% means no effect; nearly all actives have a fitted effect of over 55% in size
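Quantitative HTS format with DMSO vehicle controls; 48 hr drug incubation at 37 C, then 40 min Hoechst staining and scanning imager measurement at 405 nm excitation.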
PINK1 expr mod: changes PINK1 expression; PINK1 immunofluorescence, high-content cytometry, 24 h; Potency, µM (series often up to 76.6 µM), for inactives: at the highest dose activation (PINK1 increase), actives largely listed as activators; 410,000 compounds, 0.2% hits; AID 624263; active means well fitted activation curve with a large enough effect; inconclusive means small, poorly fitted or top-dose-only effect; cell line not stated here; further: % of control where 0% means no effect; nearly all actives have a fitted effect of over 65% in size
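Stable cell line treated 24 h with compounds at 5 concentrations (CCCP controls), then fixed and immunostained for PINK1 plus nuclear and cell stains; PINK1 immunofluorescence quantified by laser-scanning microplate cytometry.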
KB-3-1 tox: kills parental KB-3-1 adenocarcinoma cells | KB-3-1 viability, CellTiter-Glo ATP luminescence, 72 h | 400,000 compounds, 1.4% hits | Potency, µM (series often up to 46.1 µM), actives largely listed as cytotoxic | AID 1347075; further: on the % scale 0 is the no-effect control and ±100 the full control effect; nearly all actives have a fitted effect of over 60% in size
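Cells are dispensed, compounds pinned in, plates held at 37 °C for 72 h, then CellTiter-Glo is added and luminescence read after 10 minutes. Cell line: parental KB-3-1 in phenol-red-free DMEM, 10% FBS.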
ALOX12 inh: ALOX12 (human) lipoxygenase inhibition; P18054; purified 12hLO, xylenol orange hydroperoxide absorbance; Potency, µM (titrated, usually from 108 µM), without a hit: top-dose activity change, negative = inhibition, actives largely listed as inhibitors; 580,000 compounds, 1.1% hits; AID 1671190; further: on the % scale 0 is the no-effect control and ±100 the full control effect
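Hydroperoxide product was detected by ferrous iron/xylenol orange as the 573 to 405 nm absorbance ratio. Arachidonic acid at 40 uM (final) was turned over for 30 min at room temperature by 150 nM human 12hLO, pH 7.0 Hepes buffer, after 15 min compound preincubation.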
KB-V1 MDR tox: KB-V1 MDR subline cytotoxicity; KB-V1 MDR cells viability, CellTiter-Glo, 72 h; Potency, µM (highest dose often 46.1 µM), usual class: cytotoxic; 400,000 compounds, 3.4% hits; further: on the % scale 0 is the no-effect control and ±100 the full control effect; nearly all actives have a fitted effect of over 60% in size
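Cells of the MDR subline KB-V1 are plated, dosed with compound at multiple concentrations, and incubated 72 h at 37 degrees C; CellTiter-Glo is then added and luminescence read after 10 min.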
An asterisk follows results filed as active; [ ] = another dose, or the depositor's remark. Most compounds without a hit are left out; they make up all but 5.8% or so of the library. Unless noted, the call rests on the fitted dose curve; in most records, active means well fitted curve in the direction sought with a large enough effect; inconclusive means small, poorly fitted or top-dose-only effect, or another doubt; inactive means no such curve, though single readings can be large; an effect the other way counts as inactive or inconclusive. Potency means the concentration at half of the fitted maximal effect.

Screening O=C(Nc1cccc(NC(=O)c2ccco2)c1)c1ccc2c(c1)OCCO2 returned MCF10A rereplic -6.7%, SW480 rereplic -9.5%, PINK1 expr mod 3.5%, KB-3-1 tox inactive, ALOX12 inh -5.2% and KB-V1 MDR tox inactive.
Screening O=c1[nH]c2ccc(S(=O)(=O)Nc3c(NC4CCCCC4)c4ccccc4oc3=O)cc2o1 returned ALOX12 inh 39.8µM*.
For COc1cccc(/C=N/n2c(C3CCCCC3)n[nH]c2=S)c1OC the results were MCF10A rereplic 13.9%, SW480 rereplic 7.2%, PINK1 expr mod 5.6%, KB-3-1 tox inactive, ALOX12 inh 14.8% and KB-V1 MDR tox inactive.
`O=C(CN(c1cccc([N+](=O)[O-])c1)S(=O)(=O)c1ccccc1)NCc1ccccc1` gave MCF10A rereplic 14.0%, SW480 rereplic -2.4%, PINK1 expr mod 1.7%, KB-3-1 tox inactive, ALOX12 inh -19.1% and KB-V1 MDR tox 5.8µM*.
For O=C(CSc1nc2nc[nH]c2c(=O)[nH]1)c1ccccc1 the results were ALOX12 inh 2.0%.
COc1ccc(C(=O)/C(=C\c2cccc(Cl)c2)c2nc3ccccc3o2)cc1 was read as ALOX12 inh -1.2%.
For CC(=O)c1cccc(NC(=O)CSc2nc(N3CCCCC3)nc(N3CCCCC3)n2)c1 the results were MCF10A rereplic 4.7%, SW480 rereplic 2.24µM*, PINK1 expr mod 5.1%, KB-3-1 tox inactive, ALOX12 inh -7.5% and KB-V1 MDR tox inactive.
For CCN(CC)CC(=O)Nc1ccc(-c2nc3cc(NC(=O)CN(CC)CC)ccc3o2)cc1 the results were MCF10A rereplic -1.1%, SW480 rereplic -2.6%, PINK1 expr mod 4.0%, KB-3-1 tox inconclusive, ALOX12 inh 0.0% and KB-V1 MDR tox 18.4µM*.
For COc1ccc(S(=O)(=O)N2CCCC2CNC(=O)C(=O)NCc2ccccc2)cc1 (centres undefined) the results were MCF10A rereplic -29.8%, SW480 rereplic -50.9%, PINK1 expr mod 5.8%, KB-3-1 tox inconclusive, ALOX12 inh 15.3% and KB-V1 MDR tox inconclusive.
`CC(C)OC(=O)c1c(F)c(F)c(N2CCOCC2)c(F)c1F` gave MCF10A rereplic 3.26µM*, SW480 rereplic 0.9%, KB-3-1 tox inactive, ALOX12 inh 15.7% and KB-V1 MDR tox inactive.
For COc1ccc2nc(NC(=O)c3nn(C(C)C)c(=O)c4ccccc34)sc2c1 the results were ALOX12 inh -0.2%.
Screening COc1ccc(-c2cc(N3CCCC3)n3ncnc3n2)cc1 returned MCF10A rereplic -4.0%, SW480 rereplic -7.2%, PINK1 expr mod 0.3%, KB-3-1 tox inactive, ALOX12 inh 4.8% and KB-V1 MDR tox inconclusive.
Cc1ccc(-c2ccc(CN3C(C(C)C)C(=O)N(Cc4cn(Cc5ccco5)nn4)CCS3(=O)=O)cc2)cc1 (centres undefined) was read as PINK1 expr mod 12.9%, KB-3-1 tox inactive, ALOX12 inh 44.7µM* and KB-V1 MDR tox inactive.
Screening O=C(/C=C/c1cccs1)OC(C(=O)c1c[nH]c2ccccc12)c1ccccc1 (centres undefined) returned ALOX12 inh -5.3%.
For COC(=O)[C@@H]1Cc2c([nH]c3ccccc23)[C@H]2C[C@H](NCc3cccs3)C[C@@H](c3ccc(F)cc3)N21 the results were ALOX12 inh 5.3%.
`Cc1cc(C)c2c(c1)/C(=N/NS(=O)(=O)c1ccccc1)CCC2` gave MCF10A rereplic inconclusive, SW480 rereplic 0.2%, PINK1 expr mod -1.0%, KB-3-1 tox inactive, ALOX12 inh inconclusive and KB-V1 MDR tox inactive.
